# The list is not random: actives were taken first. Their share in the collection is about 21%.
# Shiga toxin inh = blocks Shiga toxin action in Vero cells; Vero cells, Shiga toxin protein synthesis inhibition reporter; inhibition, % at 38.7 µM; hit rate 9.2% among 290,000; in the data active = inhibition mostly above about 28%, no sharp cut-off; inactive = mostly below about 43%
# Pf growth 96h = P. falciparum growth inhibition at 96 hour, primary screen for plastid delayed-death inhibitors; AID 504834; hit rate 6.9% among 320,000; P. falciparum luciferase reporter growth, 96 h; Potency, µM (series often up to 28.7 µM), usual class: inhibitors
#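 96 h incubation, 37 C, 5% CO2, of luciferase-reporter P. falciparum-infected RBCs (2% hematocrit, 0.05% parasitemia final) with test compounds; endpoint luminescence.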
# HCMV inh = human cytomegalovirus inhibition | HFF cells, HCMV-luciferase reporter, 72 h; stronger effect = lower value | activity change, negative = inhibition, % at 57.5 µM | hit rate 4.5% among 410,000; in the data active = activity change below about -60%; inconclusive = no clear call, values can overlap the other calls; inactive = above about -39%
#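 Screen run at 2 compound doses on HFFs infected with reporter HCMV, MOI 1 PFU/cell. Luciferase activity from cell lysates at 72 h post infection gave inhibition relative to buffer-only and Salinomycin wells.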
# Pf growth 48h = P. falciparum growth inhibition at 48 hours (one generation) | Potency, µM (top dose mostly 28.7 µM), most hits filed as inhibitors | AID 504832 | hit rate 5.9% among 310,000 | P. falciparum luciferase growth in erythrocytes, 48 h
#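 First compound was added to culture medium, then infected red cells at 0.1% parasitemia and 2% hematocrit (final). After incubation at 37 C under 5% CO2, luciferase detection reagent was dispensed and light output recorded.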
# CHX counter = counter-screen hit for Shiga toxin inhibitors, cycloheximide. cell reporter, cycloheximide protein synthesis inhibition counterscreen. max response, %. hit rate 12% among 300,000; in the data active = max response mostly above about 13%, no sharp cut-off; inactive = mostly below about 14%; also: read at 38.3 µM for the half of the compounds with a filed dose
# HCV inh = HCV inhibition. Potency, µM (doses to about 41.8 µM), most hits filed as inhibitors. Huh7.5.1 HCVcc-Cre infection, luciferase reporter, 44 h. hit rate 3.4% among 340,000
#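 Infectious HCVcc-Cre (~0.5 moi) was added to cells just after compound, with cells seeded 4 h earlier at 1,000 per well. Luciferase activity after 44 h culture reported infection; substrate was incubated 15 min at room temperature before reading.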
# A number is an active result; i = inactive; ? = inconclusive; nt = no result given; + = active, no number; [ ] = remark or other dose. Unless noted, calls follow the shape of the dose curve; as a rule, active = well fitted inhibition curve with a large enough effect; inconclusive = small, poorly fitted or top-dose-only effect, or another doubt; inactive = no such curve, though single readings can be large or run the other way.
SMILES,Shiga toxin inh,Pf growth 96h,HCMV inh,Pf growth 48h,CHX counter,HCV inh
Cc1cccc(-c2nnc(-c3ccccc3)o2)c1,56,i,i,i,33,?
Cc1ccc(NC(=S)N/N=C2/CCCCc3ccccc32)cc1,i,12µM,i,?,17,i
COc1ccc(CN2C(=O)C(n3ccc4ccccc43)c3ccccc32)cc1 (stereo not drawn),nt,nt,i,nt,nt,nt
COc1ccc([C@H]2CC(=O)C=C(c3cccc(OC)c3OC)C2)cc1OC,nt,?,i,?,nt,?
Cc1cc2c(cc3c(SCc4ccccc4Cl)nnc(C)n32)o1,nt,nt,i,nt,nt,nt
CCCCC1=CC2=C(c3ccco3)C(=O)C(C)(OC(=O)c3ccc(OC)cc3)C(=O)C2=CN1C1CCCCC1 (stereo not drawn),i,i,nt,?,i,i
Fc1ccccc1CNc1nc(-c2cccnc2)nc2ccccc12,i,5.22µM,i,11.7µM,i,35.5µM
O=C(NC(=S)Nc1ccc(CN2CCOCC2)cc1)c1ccc([N+](=O)[O-])cc1Cl,i,?,i,i[5.75 µM],26,i
COc1ccccc1-n1c(SCC(=O)NCC2CCCO2)nc2c([nH]c3ccccc32)c1=O (stereo not drawn),i,i,i,i,i,i
Cc1ccc(OCCNC(=O)CNC(=O)c2ccc3c(c2)OCO3)cc1,nt,i,i,i,nt,i
Oc1ccccc1N1CCN(c2ncnc3scc(-c4ccccc4)c23)CC1,i,5.22µM,i,5.86µM,i,?
O=C(c1ccc(S(=O)(=O)NCc2ccco2)cc1)N1CCN(c2ccc(F)cc2)CC1,nt,?,i,?,nt,i
Cc1cc(Nc2cccc(Cl)c2)nc2ccc(NC(=O)COc3ccc(Cl)cc3)cc12,nt,nt,-106,nt,nt,nt
C/C(=N\Nc1nncc2ccccc12)c1ccc(OCC(=O)N(C)C)cc1,138,i,i,i,44,i
O=C(Nc1ccc(Cl)cn1)c1ccccc1F,88.0,i,i,i,32.4,i
CN1C(C(=O)NCc2ccco2)=CC(c2ccc(F)cc2)=NS1(=O)=O,i,i,i,i,i,i
O=C(Nc1ccccn1)c1cc(-c2cccc(Cl)c2)nc2ccccc12,i,i,-71,3.3µM,i,16µM
O=C(c1cc(-c2cccs2)nc2ccccc12)N1CCN(CCO)CC1,nt,i,i,i,nt,?
COc1cc(/C=C2/SC(=S)N(Cc3ccccc3)C2=O)ccc1OCC(=O)O,nt,i,i,i,i,i
CC1CCN(S(=O)(=O)c2ccc3c(c2)N(CC(=O)NC(C)c2ccccc2)C(=O)CS3)CC1 (stereo not drawn),nt,nt,i,nt,nt,nt
Cc1ccc(NC(=S)NCc2ccccc2)cc1S(=O)(=O)N1CCCCC1,i,?,i,?,i,?
CN(C(=O)c1ccc2c(=O)n3c(nc2c1)CCCCC3)c1ccccc1Cl,i,i,i,i,18.9,i
COC(=O)c1ccc(-c2noc(CN(C)CCC3CCCCO3)n2)cc1 (stereo not drawn),i,?,i,i,16,i
CCc1ccc(NC(=O)C2CCN(S(=O)(=O)c3c(C)noc3/C=C\c3ccc(OC)cc3)CC2)cc1,nt,nt,i,nt,nt,nt
COc1ccc(NC(=O)c2cc(S(=O)(=O)N3CCCC3)oc2C)cc1,i,i,-64.9,i,i,i
SMILES,Shiga toxin inh,Pf growth 96h,HCMV inh,Pf growth 48h,CHX counter,HCV inh
O=C(CN1C(=O)S/C(=C/C=C/c2ccccc2)C1=O)Nc1ccc(C(=O)O)cc1,i,i,i,i,i,i
COCCNC(=O)C1(C)CCCN(C(=O)c2ccc(F)cc2Cl)C1 (stereo not drawn),nt,nt,i,nt,nt,nt
Cc1cccc(NC(=O)c2ccc(COc3ccc4ccccc4c3)o2)n1,i,i,i,i,i,i
CC[C@H](C)Cc1cn([C@@H](CCCCN)C(=O)NCCCCCCCCCCC(=O)N2CCNCC2)nn1,nt,?,i,12µM,nt,i
COc1ccccc1-c1c(-c2ccc(O)cc2O)n[nH]c1C(F)(F)F,i,13µM,+,?,i,?
COc1ccc(C)c2sc(N(CCCN(C)C)C(=O)c3ccc(S(=O)(=O)N4CCc5ccccc5C4)cc3)nc12,nt,nt,-98,nt,nt,?
CCCOC(=O)c1ccc(Nc2cc(C)nc3ncnn23)cc1,i,i,i,8.3µM,i,i
CCc1c(C(=O)Nc2ccncc2)csc1C,i,?,-100,8.3µM,i,?
